Among all 2,300 compounds or so, about 1,400 (61%) were called active. About 29% were inconclusive and are not listed. The set was probably picked from earlier hits. The list shows a part of the results. A number with no mark means an inactive call. Calls follow the shape of the dose curve; as a rule, active = well fitted inhibition curve with a large enough effect; inconclusive = small, poorly fitted or top-dose-only effect, or effect the other way; inactive = no such curve, though single readings can be large or run the other way.
% is scaled to controls: 0 for no effect and ±100 for the full control effect; potency is read from the fitted curve at half-maximal effect.

A short description of this experiment: Confirmation screen for delayed death inhibitors of the malarial parasite plastid, 96 hour incubation. Also: nearly all actives have a fitted effect of over 60% in size. Conditions: P. falciparum luciferase growth in erythrocytes; series mostly up to 28.7 µM; activity change, negative = inhibition: at the top concentration. The method, boiled down:
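Erythrocytes infected with luciferase-expressing P. falciparum (2% hematocrit, 0.1% parasitemia final) in RPMI 1640 with 0.5% Albumax, exposed to compounds 96 h at 37 C, 5% CO2. Growth inhibition read as decreased luciferase luminescence.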
For the compound `Cc1cc(C)n(CC(O)COc2ccccc2)n1` (configuration not stated), the Potency is 0.891 µM (active). `COc1cc(/C=C/C(=O)c2ccc(O)cc2)ccc1OCC#N`: the Potency was 10 µM (active). Still for that read-out and setting: in the case of `CC(C)(C)C1C/C(=C/c2ccccn2)C(=O)/C(=C/c2ccccn2)C1` (configuration not stated) it was 0.158 µM (active); in that of `COc1ccc(OC)c(C2=CC(=O)C[C@H](c3ccc4c(c3)OCO4)C2)c1`, 12.6 µM (active). The same measure, in the same setting: in the case of `N#Cc1cccc(NC(=O)Cn2c3[n+](c4ccc(C(F)(F)F)cc42)CCCCC3)c1` it was 0.251 µM (active). Still for that read-out and setting: in the case of `Cn1c(CCn2ccccc2=O)nc2cc(NC(=O)COc3ccccc3)ccc21` it was 10 µM (active). As for `Cn1c(=O)[nH]c(=O)c2c1nc(SCCN1CCCCC1)n2CCCc1ccccc1`, the Potency was 5.01 µM (active). `CC(C)C(=O)NCCSc1c[nH]c2ccccc12`: the Potency was 3.98 µM (active). Same read-out and setting: in the case of `N#CC(C#N)=C1C=CC=CN1/C(=C\c1ccco1)C(=O)c1ccc(Cl)cc1` it was 15.8 µM (active); in that of `CC(CN1CCC(n2nccc2NC(=O)c2ccccc2Cl)CC1)c1ccccc1` (configuration not stated), 10 µM (active); in that of `COc1cccc([C@@H]2Oc3ccc(OC)cc3C(=O)[C@H]2O)c1`, 7.08 µM (active). As for `COc1cccc(/C=C2\SC(N3CCCC(C)C3)=NC2=O)c1OC` (configuration not stated), the Potency was 11.2 µM (active). In the case of `CC(C)c1ccc(C(=O)Nc2nnc(S(=O)(=O)N3CCOCC3)s2)cc1`, the Potency is 12.6 µM (active). Take `CC(=O)OC[C@H]1O[C@@H](n2ncc(=O)[nH]c2=O)[C@H](OC(C)=O)[C@@H]1OC(C)=O`: the “activity change, negative = inhibition” value is -11.2%. Regarding `CC(=O)c1c(C)cc(C)c(CSc2nc(C)cc(=O)[nH]2)c1C`, the “activity change, negative = inhibition” value was -38.6%. Regarding `CCC(=O)Nc1cccc(C2=NOC3(C2)C[C@@H](C(N)=O)N(C(=O)c2cc([N+](=O)[O-])cc([N+](=O)[O-])c2C)C3)c1` (some centres not stated), the Potency was 11.2 µM (active). Take `Cc1ccc(-c2csc(N/N=C/c3ccco3)n2)c(C)c1`: the Potency is 14.1 µM (active). Still for that read-out and setting: then `CC1(C)N=C(N)N=C(N)N1c1ccc(OCCCOc2ccccc2)c(Cl)c1`, with 11.2 µM (active). For `COc1cc2c(cc1OC)CN(C(=O)COc1ccccc1C#N)CC2`, the “activity change, negative = inhibition” value was -97.4%.

With `O=C(COc1ccccc1)NNc1c2ccccc2nc2ccccc12`, the Potency was 5.01 µM (active). For `O=C(CCCO)NNc1c2ccccc2nc2ccccc12`, the Potency is 6.31 µM (active).

With `CSc1c(CC(=O)Nc2ccccc2)n(C)c2ccccc12`, the Potency was 8.91 µM (active). `COc1ccc(C(=O)NC2CC2)cc1OC1CCN(Cc2ccccc2)CC1`: the Potency was 14.1 µM (active). Still for that read-out and setting: then `Cc1cc(NC(=O)CN2C(=O)NC(c3ccccc3)(c3ccc(C)c(C)c3)C2=O)no1` (configuration not stated), with 11.2 µM (active); and `O=C1NC(=S)S/C1=C\C=C\c1ccc([N+](=O)[O-])o1`, with 2 µM (active).

Consider `CCOC(=O)CNC(c1ccccc1)c1cc(Br)ccc1NC(=O)CCN1CCOCC1` (configuration not stated), for which the Potency is 11.2 µM (active). Turning to `O=C(c1ccc(CS(=O)c2ccccc2Cl)o1)N1CCN(c2ccccn2)CC1` (configuration not stated), the Potency was 1.41 µM (active).

As for `Cc1cc(=O)n2nc(N3CCCC(C(=O)NCc4ccc(Cl)cc4)C3)sc2n1` (configuration not stated), the Potency is 11.2 µM (active). As for `CC1CCC/C=C/C(=O)c2c(O)cc(O)cc2CC(=O)O1` (configuration not stated), the Potency was 5.01 µM (active). For `Cc1ccc(OCC(=O)NNc2c3ccccc3nc3ccccc23)cc1`, the Potency is 6.31 µM (active). As for `C=CCNC(=O)c1cnc2n(c1=O)CCS2`, the “activity change, negative = inhibition” value was -11.2%. For `Cc1cccc(N2CCN(S(=O)(=O)c3ccc4c(c3)NC(=O)CO4)CC2)c1C`, the Potency was 11.2 µM (active). The same measure, in the same setting: in the case of `OCC1(CCOc2ccccc2)CCN(Cc2nc3ccc(F)cc3[nH]2)CC1` it was 12.6 µM (active). `COc1cccc(NC(=O)CSc2nc3ccccc3nc2N2CCCC2)c1`: the Potency was 12.6 µM (active). Still for that read-out and setting: then `CCOc1ccccc1CNC(=O)CN1C(=O)CSc2ccc(S(=O)(=O)N3CCOCC3)cc21`, with 8.91 µM (active); and `O=C(O)CCCCCNc1nc(-c2ccccc2)nc2ccccc12`, with 10 µM (active); and `Cc1cccc(C(=O)Nc2ccccc2SCC2CSc3nc4ccccc4c(=O)n32)c1` (configuration not stated), with 3.98 µM (active). Turning to `CCOC(=O)C1CCN(C(=O)CCc2nnc3ccc(NCc4ccco4)nn23)CC1`, the Potency is 5.01 µM (active). For the compound `COc1cc(-c2nnc(NC(=O)CCS(=O)(=O)c3ccccc3)o2)cc(OC)c1OC`, the Potency is 12.6 µM (active). Take `COc1ccc(-c2c(-c3ccc(OC)c(C)c3O)n[nH]c2C)cc1`: the Potency is 10 µM (active). Consider `S=c1[nH]nc(-c2ccccc2)n1/N=C/c1ccc(-c2ccccc2Cl)o1`, for which the “activity change, negative = inhibition” value was -28.5%. As to `Nc1nonc1-n1nnc(C(=O)N/N=C/c2cccc(Cl)c2)c1-c1ccc2c(c1)OCO2`, the Potency was 0.0708 µM (active). As for `CCN1C(=O)[C@@H]2[C@@H](c3ccc(SC4CCCCC4)c(OC)c3)N3CCC[C@@]3(C(=O)OC)[C@@H]2C1=O`, the Potency was 2.51 µM (active). On the same count and under the same terms, then `Cc1oc2c(c1C(=O)N1CCOCC1)C(=O)c1ccccc1C2=O`, with 1.58 µM (active); and `CCOc1cc(/C=C/c2cc(C(F)(F)F)[nH]c(=O)n2)ccc1O`, with 14.1 µM (active).

Turning to `CSc1ccc(CNc2cccc3ccccc23)cc1`, the “activity change, negative = inhibition” value was -25.4%.

`CCOC(=O)/C=C/C(=O)Nc1ccc(S(=O)(=O)N(C)c2ccccc2)cc1`: the Potency was 10 µM (active). Same read-out and setting: then `Cc1ccc(C(=O)C[n+]2ccccc2C)cc1[N+](=O)[O-]`, with 11.2 µM (active); and `CCCc1ccc(C(=O)NC(=O)c2ccccc2O)cc1`, with 0.562 µM (active); and `CCC(C(=O)O)C1OC(C(C)C(O)C(C)C(=O)C(CC)C2OC3(C=CC(O)C4(CCC(C)(C5CCC(O)(CC)C(C)O5)O4)O3)C(C)CC2C)C(C)CC1C` (configuration not stated), with 0.178 µM (active). Consider `CN1C(=O)c2ccccc2N(C)C1c1cccc(O)c1` (configuration not stated), for which the Potency is 15.8 µM (active). On the same count and under the same terms, then `COc1ccc(CN2CCC(Oc3ccc(C(=O)NCc4ccccn4)cc3)CC2)c(F)c1`, with 12.6 µM (active). On to `CC(C)CC1NC(=S)N(Cc2ccccc2)C1=O` (configuration not stated), for which the Potency was 3.98 µM (active). In the case of `O=C(CCl)c1ccc2c(c1)CCN2C(=O)C1CCCCC1`, the Potency is 11.2 µM (active). Still for that read-out and setting: then `CSc1nnc2c3ccccc3n(CCc3ccccc3)c2n1`, with 15.8 µM (active). On the same count and under the same terms, in the case of `O=C(/C=C/c1cccnc1)/C=C/c1cccnc1` it was 3.55 µM (active); in that of `Cc1ccc(-n2nnnc2Sc2nc([N+](=O)[O-])nn2C)cc1C`, 3.16 µM (active). Turning to `O=[N+]([O-])c1ccc(C(O)C[n+]2ccccc2)cc1` (configuration not stated), the Potency is 10 µM (active). Still for that read-out and setting: in the case of `COCCN(C(=S)Nc1ccc(OC)c(Cl)c1)C1CCN(C(C)C)CC1` it was 11.2 µM (active); in that of `Cc1cccc(N2CCN(C(=O)C3CCN(c4ncnc5c4nc4n5CCCCC4)CC3)CC2)c1C`, 11.2 µM (active).

As for `Cc1ccc(Cl)cc1N1CCN(c2cccc[n+]2C)CC1`, the Potency was 2 µM (active). As to `O=C(Nn1c(-c2ccccc2)nc2ccccc2c1=O)c1ccco1`, the “activity change, negative = inhibition” value was 22.9%.

As for `COC(=O)COc1ccc(S(=O)(=O)NCCC2=CCCCC2)cc1Cl`, the “activity change, negative = inhibition” value was -17.4%. Consider `O=[N+]([O-])c1ccc(C[n+]2cccc3c4ccccc4ccc32)cc1`, for which the Potency is 0.126 µM (active). With `COc1cccc(NC(=O)c2ccc3c(c2)C(=O)N(CC2CCCO2)C3=O)c1` (configuration not stated), the “activity change, negative = inhibition” value is -15.2%.

In the case of `COc1ccc(OC)c(/C=C/c2c([N+](=O)[O-])c(=O)n(C)c(=O)n2C)c1`, the Potency was 12.6 µM (active). On the same count and under the same terms, then `CCOc1ccc2c(c1)sc(N)[n+]2Cc1cc(C)cc2cccnc12`, with 3.98 µM (active); and `NC(=O)C1CCN(c2nc(C3CC3)nc3c2nnn3Cc2ccccc2Cl)CC1`, with 3.16 µM (active); and `CCC(=O)c1ccc(OCC(O)CNC(C)c2ccccc2)cc1` (configuration not stated), with 11.2 µM (active). For `C/C(=N/OCO/N=C(\C)c1ccccc1)c1ccccc1`, the “activity change, negative = inhibition” value is -1.99%.

`CCCNC(=O)c1ccc(S(=O)(=O)c2ccc(OC)cc2)c([N+](=O)[O-])c1`: the Potency is 5.01 µM (active). In the case of `Cc1ccc2nc(CNC(=O)C3CCC(=O)N(Cc4ccccc4F)C3)cn2c1` (configuration not stated), the Potency was 11.2 µM (active). For `O=C(/C=C/c1ccccc1Cl)c1ccccc(=O)c1O`, the Potency was 6.31 µM (active).

`Oc1ccc(-c2n[nH]c(=S)n2-c2ccc3c(c2)OCCO3)c(O)c1`: the Potency is 0.355 µM (active). Still for that read-out and setting: in the case of `Cn1c(=O)c([N+](=O)[O-])c(-n2ccnc2)c2ccccc21` it was 14.1 µM (active).

With `COc1ccc(N2CCN(C3CCCN(Cc4ccc(F)cc4)C3)CC2)cc1` (configuration not stated), the Potency is 14.1 µM (active). Still for that read-out and setting: in the case of `CCCCN(C)C(=O)C1CCC(CNS(=O)(=O)c2ccc3c(c2)CC(C)N3C(=O)C2CC2)CC1` (configuration not stated) it was 5.62 µM (active). Still for that read-out and setting: in the case of `Cc1ccnc(NCc2cccc3ccccc23)c1` it was 10 µM (active); in that of `O=C(NCc1ccccn1)Nc1cc(Cl)ccc1Cl`, 6.31 µM (active); in that of `N#Cc1ccc(Oc2ccc(-c3nc4ccccc4nc3-c3ccccc3)cc2)cc1C#N`, 0.708 µM (active). In the case of `Cc1ccc(NC(=O)c2nnn(CC(=O)Nc3ccc4c(c3)OCO4)c2N)cc1C`, the “activity change, negative = inhibition” value was 0.181%. Consider `COc1cc2c(cc1OC)[C@@H](NC(=O)C(C)C)[C@H](OCc1ccccc1)C2`, for which the “activity change, negative = inhibition” value is -82.6%. On to `CCCOc1cc(NCc2ccccc2)c2ncn(C(C)C)c2c1`, for which the Potency was 2.82 µM (active). The same measure, in the same setting: then `Cc1nn(C(C)C(=O)NCCCc2ccccc2)c(=O)c2nn(-c3ccccc3)c(C)c12` (configuration not stated), with 12.6 µM (active). On to `S=C(Nc1ccccc1Cl)N(Cc1ccccc1)Cc1cccnc1`, for which the Potency was 11.2 µM (active). The same measure, in the same setting: in the case of `O=C(CSc1nnc2ccc(-c3cccnc3)nn12)Nc1cccc(F)c1` it was 8.91 µM (active).

As for `CCCCNC(=O)c1ccc(CS(=O)(=O)c2cccc(C(F)(F)F)c2)o1`, the “activity change, negative = inhibition” value was -32.4%.

In the case of `O=C(CCN1CCN(S(=O)(=O)c2cccc([N+](=O)[O-])c2)CC1)Nc1ccccc1F`, the Potency was 10 µM (active).

For `Cc1cc(OCC(=O)N2CCCC2)cc(C)c1Cl`, the “activity change, negative = inhibition” value was -3.62%. For `O=C(c1ccccc1Br)N1CCN(c2ccccn2)CC1`, the “activity change, negative = inhibition” value is -19.7%.

As for `c1ccc2oc(Cc3ccc(Cc4nc5ccccc5o4)cc3)nc2c1`, the Potency is 8.91 µM (active).

Turning to `CCCCOc1ccc(NC2=NC3(CCCC3)N=C(N)N2)cc1`, the Potency is 0.708 µM (active).

The record behind these values is PubChem BioAssay AID504848 (National Center for Advancing Translational Sciences (NCATS), 2011).
